Laboratory results published in PubChem BioAssay (NCATS).
Where “and” joins values, the source holds several entries; their conditions need not be identical. Equal entries are not always repeated. Inconclusive results are not listed. Calls of active or inactive are those of the source. Unless noted, calls come from the whole dose curve.

What was measured:
[1] = molecular target: Estrogen receptor (Homo sapiens) (UniProt P03372); assay: qHTS assay for small molecule agonists of estrogen receptor alpha signaling (AID 588514); note: nearly all actives have a fitted effect of over 70% in size; note: potency is the fitted concentration of half-maximal effect;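 for activation: 0% = vehicle only and 100% = reference agonist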
Chain of Estrogen receptor (Homo sapiens) (P03372 whole entry, looked up): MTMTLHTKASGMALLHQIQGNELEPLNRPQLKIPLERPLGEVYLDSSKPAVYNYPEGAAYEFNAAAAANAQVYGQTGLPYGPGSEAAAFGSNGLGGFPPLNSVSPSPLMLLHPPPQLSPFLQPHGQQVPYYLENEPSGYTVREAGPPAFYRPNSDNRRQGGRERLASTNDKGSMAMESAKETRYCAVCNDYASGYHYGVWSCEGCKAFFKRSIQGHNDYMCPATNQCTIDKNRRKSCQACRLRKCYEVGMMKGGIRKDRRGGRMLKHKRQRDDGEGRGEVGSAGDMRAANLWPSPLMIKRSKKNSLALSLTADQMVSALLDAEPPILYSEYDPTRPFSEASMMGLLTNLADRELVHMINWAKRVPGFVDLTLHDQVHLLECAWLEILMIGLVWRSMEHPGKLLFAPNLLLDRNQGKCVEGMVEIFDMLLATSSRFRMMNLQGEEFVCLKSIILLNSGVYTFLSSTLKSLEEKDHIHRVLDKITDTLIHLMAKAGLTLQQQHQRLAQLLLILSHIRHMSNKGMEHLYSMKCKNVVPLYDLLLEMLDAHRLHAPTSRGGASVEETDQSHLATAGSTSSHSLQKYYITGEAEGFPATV
Outline: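 Reporter-gene assay. […] controls beta-lactamase in HEK 293 GripTite cells; after 18 hrs with compound, CCF4 substrate is added for 2 hrs and fluorescence is read.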

[2] = molecular target: Glucocorticoid receptor (Homo sapiens) (UniProt P04150); assay: qHTS assay for small molecule agonists of glucocorticoid receptor signaling (AID 588532; active = well fitted curve in the direction sought with a large enough effect in the signal ratio, with a control signal flat; the % refers to the signal ratio;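 note: 100% = dexamethasone at 0.1 µM and 0% = DMSO only wells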); conditions: HeLa MMTV-bla, beta-lactamase ratio, agonist, 18 h; activation: stronger effect = higher value, percent of dexamethasone control, DMSO zero
Chain of Glucocorticoid receptor (Homo sapiens) (P04150 whole entry, looked up): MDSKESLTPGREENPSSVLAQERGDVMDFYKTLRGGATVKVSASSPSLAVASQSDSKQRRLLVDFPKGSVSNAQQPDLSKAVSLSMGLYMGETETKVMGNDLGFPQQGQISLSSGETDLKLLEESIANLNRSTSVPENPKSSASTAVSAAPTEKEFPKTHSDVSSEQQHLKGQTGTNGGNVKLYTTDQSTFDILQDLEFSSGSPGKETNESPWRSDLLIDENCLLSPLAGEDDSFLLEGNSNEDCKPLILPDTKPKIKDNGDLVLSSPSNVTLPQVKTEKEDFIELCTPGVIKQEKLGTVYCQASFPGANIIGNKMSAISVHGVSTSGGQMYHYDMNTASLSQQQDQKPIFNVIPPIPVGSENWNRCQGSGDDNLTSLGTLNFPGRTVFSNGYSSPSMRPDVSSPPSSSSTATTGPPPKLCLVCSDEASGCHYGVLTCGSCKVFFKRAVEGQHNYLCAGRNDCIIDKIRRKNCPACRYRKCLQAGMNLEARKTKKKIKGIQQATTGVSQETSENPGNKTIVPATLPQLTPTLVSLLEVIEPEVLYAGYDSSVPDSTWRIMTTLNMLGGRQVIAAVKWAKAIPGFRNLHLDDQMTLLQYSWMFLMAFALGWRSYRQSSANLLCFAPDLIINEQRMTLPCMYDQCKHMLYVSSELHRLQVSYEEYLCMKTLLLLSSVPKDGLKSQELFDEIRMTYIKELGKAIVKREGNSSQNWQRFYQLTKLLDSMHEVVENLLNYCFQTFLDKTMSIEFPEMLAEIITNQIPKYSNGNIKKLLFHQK
Outline: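 Agonist-mode qHTS: GRE-driven beta-lactamase in HeLa cells exposed 18 h to titrated compounds (up to 92 uM), then CCF4 ratio read after 2 h at RT; Hill-fitted EC50, efficacy relative to 0.1 uM dexamethasone.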

[3] = molecular target: Glucocorticoid receptor (Homo sapiens) (UniProt P04150); assay: qHTS assay for small molecule antagonists of glucocorticoid receptor signaling (AID 588533; active = well fitted inhibition curve with a large enough effect in the signal ratio, with a control signal flat, not every such curve was filed as active; the % refers to the signal ratio;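 note: cells stimulated with 2 nM dexamethasone as agonist; % is set by controls: 0 for no effect and ±100 for the full control effect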)
Outline: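 Antagonist-mode qHTS: compound titrations added to GRE-bla HeLa cells, then dexamethasone 2 nM final; 18 h, 37 C. CCF4 FRET fluorescence normalized to dexamethasone and DMSO; IC50 from Hill fit.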

[4] = molecular target: Peroxisome proliferator-activated receptor delta (Homo sapiens) (UniProt Q03181); assay: qHTS assay for small molecule agonists of peroxisome proliferator-activated receptor delta signaling (AID 588534);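 note: 0% = DMSO basal wells and 100% = positive control agonist at 10 µM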
Chain of Peroxisome proliferator-activated receptor delta (Homo sapiens) (Q03181 whole entry, looked up): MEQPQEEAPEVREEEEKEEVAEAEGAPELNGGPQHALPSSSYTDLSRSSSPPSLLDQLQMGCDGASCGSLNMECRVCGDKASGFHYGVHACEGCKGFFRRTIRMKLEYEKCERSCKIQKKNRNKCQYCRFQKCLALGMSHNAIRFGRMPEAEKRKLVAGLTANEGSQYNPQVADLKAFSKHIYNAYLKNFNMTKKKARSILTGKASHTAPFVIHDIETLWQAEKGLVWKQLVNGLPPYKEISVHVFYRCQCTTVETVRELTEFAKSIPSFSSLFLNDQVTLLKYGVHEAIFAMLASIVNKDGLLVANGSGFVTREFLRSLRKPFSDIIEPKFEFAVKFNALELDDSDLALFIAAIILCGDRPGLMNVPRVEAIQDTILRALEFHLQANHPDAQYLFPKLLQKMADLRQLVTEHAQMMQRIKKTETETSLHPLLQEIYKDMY
Outline: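 Reporter cells were plated and held 5 hrs at 37 C before compounds were added. After 18 hrs at 37 C, CCF4 dye was loaded for 2 hrs at RT and fluorescence measured.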

[5] = molecular target: Vitamin D3 receptor (Homo sapiens) (UniProt P11473); assay: qHTS assay for small molecule agonists of vitamin D receptor signaling (AID 588543);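 note: 0% = DMSO basal and 100% = reference agonist control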
Chain of Vitamin D3 receptor (Homo sapiens) (P11473 whole entry, looked up): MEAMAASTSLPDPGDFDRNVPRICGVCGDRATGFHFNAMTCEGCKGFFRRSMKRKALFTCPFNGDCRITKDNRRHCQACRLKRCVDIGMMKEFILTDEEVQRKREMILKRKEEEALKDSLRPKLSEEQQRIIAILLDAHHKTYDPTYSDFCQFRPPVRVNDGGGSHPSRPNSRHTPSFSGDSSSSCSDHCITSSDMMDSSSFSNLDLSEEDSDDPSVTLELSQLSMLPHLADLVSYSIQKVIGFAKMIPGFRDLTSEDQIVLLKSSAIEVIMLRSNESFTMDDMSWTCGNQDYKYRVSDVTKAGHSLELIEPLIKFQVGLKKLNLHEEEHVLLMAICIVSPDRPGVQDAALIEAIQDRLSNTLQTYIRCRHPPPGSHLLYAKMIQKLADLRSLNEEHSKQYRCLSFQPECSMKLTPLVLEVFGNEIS
Outline: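 qHTS in agonist mode: compound titrations stimulate a VDR-driven β-lactamase reporter in HEK293T cells over 16 h at 37 °C. Response normalized to 50 nM 1α,25-dihydroxyvitamin D3 = 100%, DMSO = 0%; Hill fitting gives EC50 and maximal response.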

[6] = molecular target: Thyroid hormone receptor beta (Homo sapiens) (UniProt P10828); assay: qHTS assay for small molecule agonists of thyroid hormone receptor beta signaling (AID 588545)
Chain of Thyroid hormone receptor beta (Homo sapiens) (P10828 whole entry, looked up): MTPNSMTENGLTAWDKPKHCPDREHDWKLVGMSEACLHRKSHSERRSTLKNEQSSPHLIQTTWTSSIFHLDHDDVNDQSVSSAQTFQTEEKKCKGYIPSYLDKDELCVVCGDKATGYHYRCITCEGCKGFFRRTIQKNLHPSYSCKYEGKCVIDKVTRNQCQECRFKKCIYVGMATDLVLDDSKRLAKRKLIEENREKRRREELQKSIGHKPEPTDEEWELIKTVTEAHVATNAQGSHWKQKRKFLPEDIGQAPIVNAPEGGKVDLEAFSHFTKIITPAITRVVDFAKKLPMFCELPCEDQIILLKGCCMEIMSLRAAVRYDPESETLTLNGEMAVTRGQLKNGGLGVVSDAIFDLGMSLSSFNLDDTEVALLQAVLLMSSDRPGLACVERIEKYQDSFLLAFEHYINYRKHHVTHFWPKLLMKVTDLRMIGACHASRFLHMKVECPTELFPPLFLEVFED
Outline: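 HEK 293 TR-UAS-bla; agonist mode; 18 hrs, 37 C; CCF4, ex 405/em 460 and 530 nm; norm. T3 10 nM = 100%, DMSO = 0%; Hill fit → EC50, efficacy.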

[7] = qHTS assay for small molecule antagonists of retinoid X receptor alpha signaling (AID 588546; active = well fitted inhibition curve with a large enough effect in the signal ratio, with a control signal flat, not every such curve was filed as active; the % refers to the signal ratio;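 note: cells stimulated with 9-cis-retinoic acid as agonist; % is set by controls: 0 for no effect and ±100 for the full control effect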); conditions: HEK293T RXRa-UAS-bla, beta-lactamase ratio, antagonist mode; measured here: W530 green channel, cytotoxicity proxy
Outline: (§1)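 Beta-lactamase reporter inhibition, read as CCF4 fluorescence ratio (ex 405, em 460/530 nm) after 2 h at RT. HEK293T UAS-bla cells, 2500/well, were stimulated with 9-cis-RA at 500 or 100 nM final alongside test compound for 18 h at 37 C.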

[8] = molecular target: Retinoic acid receptor RXR-alpha (Homo sapiens) (UniProt P19793); assay: as above; conditions: HEK293T RXRa-UAS-bla, beta-lactamase ratio, antagonist mode
Chain of Retinoic acid receptor RXR-alpha (Homo sapiens) (P19793 whole entry, looked up): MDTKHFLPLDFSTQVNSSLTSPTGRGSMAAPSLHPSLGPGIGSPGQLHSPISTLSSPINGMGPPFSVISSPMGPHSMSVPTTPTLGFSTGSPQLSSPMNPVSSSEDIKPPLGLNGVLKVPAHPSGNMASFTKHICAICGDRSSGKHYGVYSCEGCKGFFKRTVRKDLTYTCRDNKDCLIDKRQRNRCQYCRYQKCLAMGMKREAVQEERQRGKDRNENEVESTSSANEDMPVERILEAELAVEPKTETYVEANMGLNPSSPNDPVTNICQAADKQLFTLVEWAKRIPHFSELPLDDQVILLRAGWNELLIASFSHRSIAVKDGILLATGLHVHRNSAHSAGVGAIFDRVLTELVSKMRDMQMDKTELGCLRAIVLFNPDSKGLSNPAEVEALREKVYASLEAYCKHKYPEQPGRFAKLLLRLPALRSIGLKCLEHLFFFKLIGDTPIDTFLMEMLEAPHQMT
Outline: as §1

[9] = molecular target: Thyroid hormone receptor beta (Homo sapiens) (UniProt P10828); assay: qHTS assay for small molecule antagonists of thyroid hormone receptor beta signaling (AID 588547; active = well fitted inhibition curve with a large enough effect in the signal ratio, with a control signal flat, not every such curve was filed as active; the % refers to the signal ratio;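 note: cells stimulated with 0.4 nM T3 agonist during compound exposure; series mostly up to about 77 µM; % is set by controls: 0 for no effect and ±100 for the full control effect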); conditions: TR-UAS-bla HEK293, beta-lactamase ratio, antagonist mode, 18 h
Outline: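 Inhibition of T3-driven (0.4nM final) beta-lactamase reporter activity was measured over 0.59 nM to 92 uM compound after 18 h at 37 C. The cells were GripTite HEK293 TR-UAS-bla in charcoal/dextran-stripped serum, with CCF4 ratio read-out and IC50 from Hill fits.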

[10] = qHTS assay for environmental chemicals that activate the Aryl hydrocarbon Receptor (AhR) signaling pathway (AID 651777; active = well fitted curve in the direction sought with a large enough effect; an effect the other way counts as inactive or inconclusive; note: % of control where 0% means no effect; nearly all actives have a fitted effect of over 15% in size); conditions: 1A2-DRE human hepatoma cells, luciferase, 24 h; activation: stronger effect = higher value
Outline: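 Stable CYP1A2 promoter/DRE-luciferase human hepatoma line treated 24 hr; One-Glo luminescence, 30 min RT.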

[11] = molecular target: Peroxisome proliferator-activated receptor alpha (Homo sapiens) (UniProt Q07869); assay: qHTS assay for small molecule agonists of the peroxisome proliferator-activated receptor alpha (PPARalpha) signaling pathway (AID 651778; active = well fitted curve in the direction sought with a large enough effect; an effect the other way counts as inactive or inconclusive; note: % of control where 0% means no effect); conditions: PathHunter PPARalpha complementation, chemiluminescence, 6 h; max response: stronger effect = higher value
Chain of Peroxisome proliferator-activated receptor alpha (Homo sapiens) (Q07869 whole entry, looked up): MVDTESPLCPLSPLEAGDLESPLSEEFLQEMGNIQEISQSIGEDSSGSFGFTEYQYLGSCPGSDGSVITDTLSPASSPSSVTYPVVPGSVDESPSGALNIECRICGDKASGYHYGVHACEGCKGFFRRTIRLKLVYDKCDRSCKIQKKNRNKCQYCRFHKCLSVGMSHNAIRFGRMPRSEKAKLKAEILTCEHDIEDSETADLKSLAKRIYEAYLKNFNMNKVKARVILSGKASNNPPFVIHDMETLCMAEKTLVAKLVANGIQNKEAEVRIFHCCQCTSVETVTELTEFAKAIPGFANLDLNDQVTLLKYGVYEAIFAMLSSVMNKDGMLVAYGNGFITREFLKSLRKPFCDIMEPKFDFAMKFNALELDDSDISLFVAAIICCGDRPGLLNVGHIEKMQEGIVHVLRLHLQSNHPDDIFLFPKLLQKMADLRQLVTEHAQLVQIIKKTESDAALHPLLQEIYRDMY
Outline: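 Chemiluminescence from complemented enzyme reported PPARalpha activation in cells after 6 hr of compound treatment at 37 C. The detection reagent was incubated for 60 min at room temperature, and compounds were scored as agonists.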

[12] = qHTS assay for small molecule agonists of the antioxidant response element (ARE) signaling pathway measured by Nrf2-dependant transcriptional activity - cell viability counter screen (AID 720653; active = well fitted curve in the direction sought with a large enough effect in the repeat runs; an effect the other way counts as inactive or inconclusive; note: % is set by controls: 0 for no effect and ±100 for the full control effect); conditions: ARE-bla HepG2 viability, CellTiter-Glo ATP luminescence, 16 h; max response: stronger effect = lower value
Outline: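 Cytotoxicity counter screen: intracellular ATP quantified by CellTiter-Glo luminescence in the same ARE-bla HepG2 plates, after 16 h compound exposure and a 2 h beta-lactamase substrate step.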

[13] = qHTS assay for cell viability of HEK293 cells (AID 743288; active = well fitted curve in the direction sought with a large enough effect; an effect the other way counts as inactive or inconclusive; note: % is set by controls: 0 for no effect and ±100 for the full control effect; nearly all actives have a fitted effect of over 50% in size); conditions: ATP luminescence (CellTiter-Glo), 18 h; max response: stronger effect = lower value
Outline: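 The Tox21 protocol used parental HEK293 cells treated for 18 h at 37 C with compounds delivered by pintool; ATP-coupled luminescence after 30 min at room temperature gave viability.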

[14] = molecular target: Nuclear receptor subfamily 1 group I member 2 (Rattus norvegicus) (UniProt Q9R1A7); assay: qHTS assay for small molecule activators of the rat pregnane X receptor (rPXR) signaling pathway (AID 651751; call rule not given here; note: 0% is about no effect); conditions: rPXR reporter cells, luciferase (One-Glo), 24 h
Chain of Nuclear receptor subfamily 1 group I member 2 (Rattus norvegicus) (Q9R1A7 whole entry, looked up): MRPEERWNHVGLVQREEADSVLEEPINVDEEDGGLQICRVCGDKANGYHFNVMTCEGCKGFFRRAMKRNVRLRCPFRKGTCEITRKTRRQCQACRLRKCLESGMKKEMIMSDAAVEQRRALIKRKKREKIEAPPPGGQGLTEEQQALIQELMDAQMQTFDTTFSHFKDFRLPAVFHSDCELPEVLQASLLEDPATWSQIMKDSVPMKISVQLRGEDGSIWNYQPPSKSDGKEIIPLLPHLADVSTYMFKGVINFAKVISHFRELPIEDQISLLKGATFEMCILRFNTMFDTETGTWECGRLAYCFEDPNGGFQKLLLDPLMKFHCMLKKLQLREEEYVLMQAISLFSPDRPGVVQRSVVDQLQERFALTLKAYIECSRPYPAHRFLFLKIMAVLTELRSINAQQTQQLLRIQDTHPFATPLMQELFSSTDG

[15] = qHTS assay for small molecule agonists of retinoid X receptor alpha signaling (AID 588544); conditions: HEK293T RXRa-UAS-bla, beta-lactamase reporter, 18 h; 530 nm emission;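 for activation: 0% = DMSO basal wells and 100% = reference agonist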
[16] = molecular target: Retinoic acid receptor RXR-alpha (Homo sapiens) (UniProt P19793); assay: as above
[17] = qHTS assay for small molecule activators of the p53 signaling pathway (AID 651743; active = well fitted activation curve with a large enough effect in the signal ratio, not every such curve was filed as active; the % refers to the signal ratio; note: series mostly up to about 92 µM; % of control where 0% means no effect); conditions: HCT-116 p53RE-bla, beta-lactamase FRET ratio, 16 h; activation: stronger effect = higher value
Outline: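 Screen for p53 pathway agonists uses stably transfected p53RE-bla HCT-116 cells, 4,000 per well, treated 16 h at 37 C with compounds in DMSO.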

[18] = qHTS assay for small molecule agonists of the antioxidant response element (ARE) signaling pathway measured by Nrf2-dependant transcriptional activity (AID 720636; active = well fitted curve in the direction sought with a large enough effect in the repeat runs; an effect the other way counts as inactive or inconclusive;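 note: HepG2 cells with an ARE-driven luciferase reporter; % of control where 0% means no effect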)
Outline: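 Reporter gene assay, HepG2 ARE-luc: 16 hr compound, 37 C, 5% CO2; read-out luciferase luminescence.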

[19] = qHTS assay for cell viability of the p53RE-bla HCT-116 cell line (AID 743292; active = well fitted curve in the direction sought with a large enough effect; an effect the other way counts as inactive or inconclusive; note: % is set by controls: 0 for no effect and ±100 for the full control effect; nearly all actives have a fitted effect of over 55% in size)
Outline: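 Readout: CellTiter-Glo luminescence after 30 min RT. Treatment: compounds in DMSO, 16 h, 37 C. Cells: CellSensor p53RE-bla HCT-116, 4,000/well, preincubated 5 h.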

[20] = molecular target: Peroxisome proliferator-activated receptor gamma (Homo sapiens) (UniProt P37231); assay: qHTS assay for small molecule agonists of peroxisome proliferator-activated receptor gamma signaling (AID 588536; active = well fitted curve in the direction sought with a large enough effect in the signal ratio, with a control signal flat, not every such curve was filed as active; the % refers to the signal ratio;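 note: 0% = DMSO basal wells and 100% = rosiglitazone at 2 µM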)
Chain of Peroxisome proliferator-activated receptor gamma (Homo sapiens) (P37231 whole entry, looked up): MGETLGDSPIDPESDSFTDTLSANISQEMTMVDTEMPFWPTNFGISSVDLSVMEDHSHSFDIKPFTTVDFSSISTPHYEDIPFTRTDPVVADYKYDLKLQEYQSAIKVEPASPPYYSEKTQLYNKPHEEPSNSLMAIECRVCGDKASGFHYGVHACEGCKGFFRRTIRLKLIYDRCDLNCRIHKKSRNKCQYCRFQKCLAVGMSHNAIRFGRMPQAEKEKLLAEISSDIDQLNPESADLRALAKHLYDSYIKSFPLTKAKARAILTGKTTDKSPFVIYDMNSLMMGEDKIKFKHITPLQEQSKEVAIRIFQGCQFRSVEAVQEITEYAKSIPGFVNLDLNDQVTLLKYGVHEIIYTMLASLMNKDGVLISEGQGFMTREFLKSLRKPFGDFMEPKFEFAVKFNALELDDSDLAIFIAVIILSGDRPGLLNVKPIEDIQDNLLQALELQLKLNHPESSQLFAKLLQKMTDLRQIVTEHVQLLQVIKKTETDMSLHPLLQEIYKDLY
Outline: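 PPAR-gamma-UAS-bla HEK293 cells in medium with 1% charcoal/dextran-treated FBS were exposed to compounds for 16 h at 37 C. Beta-lactamase activity was read with CCF4 substrate (405 nm excitation, 460/530 nm emission).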

COC[C@H](C)N(C(=O)CCl)c1c(C)csc1C
inactive: Potency [1] | activation [2] -4.92% | Potency [3] | outcome [4] | outcome [5] | Potency [6] | max response [8] -19.4% | activity change % (negative = inhibition) [9] -22.8% | activation [10] -2.7% | max response [11] -0.842% | max response [12] 0.25% | max response [13] -14.5% | max response [14] 0.618%
-0.446%: max response [7]

Cc1cc(Cl)ccc1OCC(=O)O
inactive: Potency [1] | activation [2] -2.21% and 11.1% | Potency [3] | outcome [5] | Potency [16] | Potency [6] | max response [8] 3.77% and -0.223% | activity change % (negative = inhibition) [9] 22.2% and -4.04% | activation [17] -6.22% and 0.0507% | activation [10] 0.725% and -1.61% | max response [11] 0.459% and -1.12% | Potency [18] | max response [12] 17.3% and -19.3% | max response [13] -1.7% and -11.8% | Potency [19] | max response [14] -1.6% and -6.7%
-7.53%: max response [15]
-3.03% and 10.9%: max response [7]

CC(C)=CC1[C@H](C(=O)OCc2cccc(Oc3ccccc3)c2)C1(C)C (some centres not stated)
-6.27%: max response [15]
inactive: Potency [1] | activation [2] 1.86% | Potency [3] | outcome [4] | outcome [5] | Potency [16] | Potency [6] | max response [8] 3.36% | activity change % (negative = inhibition) [9] 2.1% | activation [17] -1.37% | activation [10] -0.0338% | max response [11] -1.72% | Potency [18] | max response [12] -3.94%
-13.6%: max response [7]

C#CCN1C(=O)COc2cc(F)c(N3C(=O)C4=C(CCCC4)C3=O)cc21
inactive: Potency [1] | activation [2] -6.94% | Potency [3] | outcome [4] | outcome [5] | Potency [16] | Potency [6] | max response [8] -8.58% | activity change % (negative = inhibition) [9] -4.79% | activation [10] 0.764% | max response [11] -2.95% | Potency [18] | max response [12] -24.6% | max response [13] -11.7% | Potency [19] | max response [14] 6.57%
-8.78%: max response [15]
5.82%: max response [7]

CNC(=O)Oc1cc(C)c(SC)c(C)c1
inactive: activation [2] 13.5% | Potency [3] | outcome [4] | Potency [20] | outcome [5] | activity change % (negative = inhibition) [9] -16.8% | activation [10] 0.0661% | max response [11] 0.9% | max response [12] -13.2% | Potency [19]
active: Potency [1] 25.1 µM
